Consider ten compounds from PubChem BioAssay (NCI).

Assay [1] can be described thus: NCI Yeast Anticancer Drug Screen. Data for the rad50 strain (AID 155).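 Note: 0% = growth of vehicle-only cultures of the same strain.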 The conditions noted are these: S. cerevisiae rad50 strain growth inhibition, active compounds read high. The procedure, abridged: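 Relative growth inhibition (compound vs vehicle) was measured in yeast with a defined repair-gene alteration.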
Assay [2] in a line: NCI Yeast Anticancer Drug Screen. Data for the mec2-1 strain (AID 157). The conditions noted are these: S. cerevisiae mec2-1 strain, active compounds read high. The procedure, abridged:
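Strain: mec2-1 (DNA repair/cell cycle alteration). Compound exposure, then growth measured; inhibition expressed relative to vehicle.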

Assay [3] in a line: NCI Yeast Anticancer Drug Screen. Data for the sgs1 mgt1 strain (AID 161).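 Note: 0% = growth of cultures given vehicle only.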 The conditions noted are these: S. cerevisiae sgs1 mgt1 strain, active compounds read high. The procedure, abridged:
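Inhibition of yeast growth, normalised to vehicle-treated controls, is reported for a strain bearing genetic alterations in DNA damage repair.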

A short description of assay [4]: NCI Yeast Anticancer Drug Screen. Data for the cln2 rad14 strain (AID 165).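 Note: 0% = growth equal to vehicle treated cultures.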 The conditions noted are these: S. cerevisiae cln2 rad14 strain, active compounds read high. In short, it runs like this: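 Compounds are applied to the cln2 rad14 yeast strain, and growth is then compared with that of vehicle-treated cultures to give inhibition.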
The nature of assay [5]: NCI Yeast Anticancer Drug Screen. Data for the bub3 strain (AID 167). The conditions noted are these: S. cerevisiae bub3 mutant strain, active compounds read high. The procedure, abridged:
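Screening used yeast with an engineered genetic alteration affecting cell cycle control. Compound-exposed cultures were compared with vehicle cultures, and reduced growth was taken as inhibition.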

Assay [6] can be described thus: NCI Yeast Anticancer Drug Screen. Data for the mlh1 rad18 strain (AID 175). The conditions noted are these: S. cerevisiae mlh1 rad18 strain growth inhibition, active compounds read high. The procedure, abridged:
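Read-out is yeast growth inhibition, calculated against vehicle-only controls. The compound was applied to a strain engineered with DNA damage repair alterations.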

Where [7] appears, read: at 5.0 µM (retest, dose inferred, filed as 0.5).
[8] abbreviates: at 50.0 µM (retest, dose inferred, filed as 5.0).

Compounds without any hit were thinned out: in the full panel of roughly 79,000, 15% have a hit. Values without a mark were called inactive. The source made the active and inactive calls. Cut-off read from the data, not from the text of the source: active = growth inhibition above about 70%; inactive = the rest.

Take `O=C(O)/C=C/C(=O)Nc1cccc2ccccc12`: the growth inhibition in assay [1] (setting [7]) was 40%; in assay [1] (setting [8]), 40%; in assay [1] (at 50.0 µM), 6.35%; in assay [2] (setting [7]), 44%; in assay [2] (setting [8]), 49%; in assay [2] (at 50.0 µM), 35.9%. For the same compound, the growth inhibition in assay [3] (setting [7]) is 21%; in assay [3] (setting [8]), 100% (active); in assay [3] (at 50.0 µM), 55.5%; in assay [4] (setting [7]), 39%; in assay [4] (setting [8]), 100% (active); in assay [4] (at 50.0 µM), 2.25%. For the same compound, the growth inhibition was 64% in assay [5] (setting [7]); 100% (active) in assay [5] (setting [8]); 55% in assay [5] (at 50.0 µM); 26% in assay [6] (setting [7]); 44% in assay [6] (setting [8]); 16.8% in assay [6] (at 50.0 µM).
Consider `CN(C)C=C1C(Cl)=C(C=O)CC(C=O)=C1Cl`, for which the growth inhibition in assay [1] (setting [7]) is 2%; in assay [1] (setting [8]), 24%; in assay [1] (at 50.0 µM), 12.3%; in assay [2] (setting [7]), 3%; in assay [2] (setting [8]), 26%; in assay [2] (at 50.0 µM), 23.1%. Moreover, the growth inhibition in assay [3] (setting [7]) is 3%; in assay [3] (setting [8]), 36%; in assay [3] (at 50.0 µM), 63.7%; in assay [4] (setting [7]), -2%; in assay [4] (setting [8]), 3%; in assay [4] (at 50.0 µM) it was 40.3%. For the same compound, the growth inhibition in assay [5] (setting [7]) was -2%; in assay [5] (setting [8]) it was 9%; in assay [5] (at 50.0 µM), 18.5%; in assay [6] (setting [7]), 0%; in assay [6] (setting [8]) it was -12%; in assay [6] (at 50.0 µM), 89.5% (active).
For the compound `CCCCCCCCCCCCCCCC1=NCCN1C`, the growth inhibition in assay [1] (setting [7]) is 14%; in assay [1] (setting [8]), 99% (active); in assay [1] (at 50.0 µM), 99.1% (active); in assay [2] (setting [7]), 9%; in assay [2] (setting [8]) it was 100% (active); in assay [2] (at 50.0 µM), 99.5% (active). The growth inhibition is 29% in assay [3] (setting [7]); 99% (active) in assay [3] (setting [8]); 54.9% in assay [3] (at 50.0 µM); 15% in assay [4] (setting [7]); 98% (active) in assay [4] (setting [8]); 96.5% (active) in assay [4] (at 50.0 µM). Moreover, the growth inhibition is 48% in assay [5] (setting [7]); 99% (active) in assay [5] (setting [8]); 99.3% (active) in assay [5] (at 50.0 µM); 16% in assay [6] (setting [7]); 99% (active) in assay [6] (setting [8]); 98.9% (active) in assay [6] (at 50.0 µM).
For the compound `Oc1ccc(O)c2c1CC=C(Cl)C2`, the growth inhibition in assay [1] (setting [7]) is 10%; in assay [1] (setting [8]) it was 48%; in assay [1] (at 50.0 µM), 52.4%; in assay [2] (setting [7]), 12%; in assay [2] (setting [8]), 57%; in assay [2] (at 50.0 µM), 52.9%. The growth inhibition in assay [3] (setting [7]) was 13%; in assay [3] (setting [8]) it was 55%; in assay [3] (at 50.0 µM), 33%; in assay [4] (setting [7]) it was -1%; in assay [4] (setting [8]), 86% (active); in assay [4] (at 50.0 µM) it was 24.9%. Further, the growth inhibition in assay [5] (setting [7]) was 26%; in assay [5] (setting [8]), 83% (active); in assay [5] (at 50.0 µM), 56.5%; in assay [6] (setting [7]) it was 17%; in assay [6] (setting [8]), 75% (active); in assay [6] (at 50.0 µM) it was 59.8%.
As to `COc1cc(C2c3cc4c(cc3C(OC3CCCCO3)C3COC(=O)C23)OCO4)cc(OC)c1OC` (stereo not given), the growth inhibition in assay [1] (setting [7]) was -2%; in assay [1] (setting [8]), 19%; in assay [1] (at 50.0 µM), 31.9%; in assay [2] (setting [7]), -1%; in assay [2] (setting [8]) it was 7%; in assay [2] (at 50.0 µM) it was 18.6%. For the same compound, the growth inhibition is -10% in assay [3] (setting [7]); 11% in assay [3] (setting [8]); 23.4% in assay [3] (at 50.0 µM); -3% in assay [4] (setting [7]); -2% in assay [4] (setting [8]); 2.35% in assay [4] (at 50.0 µM). Further, the growth inhibition was 4% in assay [5] (setting [7]); 30% in assay [5] (setting [8]); 54.4% in assay [5] (at 50.0 µM); -6% in assay [6] (setting [7]); 14% in assay [6] (setting [8]); 33.9% in assay [6] (at 50.0 µM).
For `Cc1[nH]c2c(C)cccc2c1C1Cc2ccccc2N1` (stereo not given), the growth inhibition is 3% in assay [1] (setting [7]); 99% (active) in assay [1] (setting [8]); 98.4% (active) in assay [1] (at 50.0 µM); -1% in assay [2] (setting [7]); 99% (active) in assay [2] (setting [8]); 98.8% (active) in assay [2] (at 50.0 µM). Further, the growth inhibition in assay [3] (setting [7]) is -12%; in assay [3] (setting [8]), 98% (active); in assay [3] (at 50.0 µM), 98.8% (active); in assay [4] (setting [7]), -5%; in assay [4] (setting [8]), 98% (active); in assay [4] (at 50.0 µM), 98.5% (active). Further, the growth inhibition in assay [5] (setting [7]) is 6%; in assay [5] (setting [8]), 98% (active); in assay [5] (at 50.0 µM), 98.7% (active); in assay [6] (setting [7]), 4%; in assay [6] (setting [8]), 98% (active); in assay [6] (at 50.0 µM) it was 98.2% (active).
Take `COC(=O)CC1(O)c2cc(OC)c3cccc(OC)c3c2CCC1(C)C(=O)OC` (stereo not given): the growth inhibition in assay [1] (setting [7]) was 88% (active); in assay [1] (setting [8]), 97% (active); in assay [1] (at 50.0 µM), 92.9% (active); in assay [2] (setting [7]) it was 91% (active); in assay [2] (setting [8]) it was 99% (active); in assay [2] (at 50.0 µM), 88.8% (active). Besides, the growth inhibition in assay [3] (setting [7]) was 85% (active); in assay [3] (setting [8]), 99% (active); in assay [3] (at 50.0 µM), 95.2% (active); in assay [4] (setting [7]) it was 80% (active); in assay [4] (setting [8]), 97% (active); in assay [4] (at 50.0 µM), 96% (active). Also, the growth inhibition in assay [5] (setting [7]) was 83% (active); in assay [5] (setting [8]), 98% (active); in assay [5] (at 50.0 µM), 88.5% (active); in assay [6] (setting [7]), 92% (active); in assay [6] (setting [8]), 98% (active); in assay [6] (at 50.0 µM), 94.8% (active).
As for `N=C(N)c1ccc(Oc2ccc(Oc3ccc(C(=N)N)cc3)cc2)cc1`, the growth inhibition in assay [1] (setting [7]) is 43%; in assay [1] (setting [8]), 69%; in assay [1] (at 50.0 µM), 70.8% (active); in assay [2] (setting [7]), 39%; in assay [2] (setting [8]), 68%; in assay [2] (at 50.0 µM), 83.8% (active). Further, the growth inhibition in assay [3] (setting [7]) is 59%; in assay [3] (setting [8]), 89% (active); in assay [3] (at 50.0 µM), 81.2% (active); in assay [4] (setting [7]), 50%; in assay [4] (setting [8]), 80% (active); in assay [4] (at 50.0 µM), 64.6%. For the same compound, the growth inhibition in assay [5] (setting [7]) was 53%; in assay [5] (setting [8]), 79% (active); in assay [5] (at 50.0 µM), 65.7%; in assay [6] (setting [7]), 57%; in assay [6] (setting [8]) it was 90% (active); in assay [6] (at 50.0 µM) it was 81.5% (active).
Regarding `O=C(c1ccccc1)C(Br)C(Br)c1ccc(Cl)c(Cl)c1` (stereo not given), the growth inhibition in assay [1] (setting [7]) is 67%; in assay [1] (setting [8]) it was 96% (active); in assay [1] (at 50.0 µM), -8.65%; in assay [2] (setting [7]), 69%; in assay [2] (setting [8]) it was 98% (active); in assay [2] (at 50.0 µM), 24.3%. In addition, the growth inhibition in assay [3] (setting [7]) was 92% (active); in assay [3] (setting [8]), 97% (active); in assay [3] (at 50.0 µM), 60.1%; in assay [4] (setting [7]), 39%; in assay [4] (setting [8]), 97% (active); in assay [4] (at 50.0 µM), -16.2%. Also, the growth inhibition is 87% (active) in assay [5] (setting [7]); 98% (active) in assay [5] (setting [8]); 13.1% in assay [5] (at 50.0 µM); 73% (active) in assay [6] (setting [7]); 97% (active) in assay [6] (setting [8]); 77.8% (active) in assay [6] (at 50.0 µM).
Consider `CSC(=Nc1ccccc1)/N=C(\SCc1ccccc1)N(C)C`, for which the growth inhibition in assay [1] (setting [7]) was 45%; in assay [1] (setting [8]), 98% (active); in assay [1] (at 50.0 µM) it was 99.3% (active); in assay [2] (setting [7]) it was 26%; in assay [2] (setting [8]) it was 45%; in assay [2] (at 50.0 µM) it was 99.7% (active). Besides, the growth inhibition in assay [3] (setting [7]) is 27%; in assay [3] (setting [8]) it was 99% (active); in assay [3] (at 50.0 µM) it was 99.2% (active); in assay [4] (setting [7]), 13%; in assay [4] (setting [8]), 99% (active); in assay [4] (at 50.0 µM) it was 98.8% (active). The growth inhibition in assay [5] (setting [7]) was -30%; in assay [5] (setting [8]) it was 99% (active); in assay [5] (at 50.0 µM), 99.5% (active); in assay [6] (setting [7]) it was 44%; in assay [6] (setting [8]), 99% (active); in assay [6] (at 50.0 µM) it was 99.3% (active).
